From PubChem BioAssay AID588458 (Sanford-Burnham Center for Chemical Genomics, 2011) come the findings set out here.

“And” between values parts separate entries of the source, which are not always exact repeats. Equal entries are not always repeated. The whole screen tested about 360,000 compounds, of which about 3,000 (0.83%) were called active. This excerpt belongs to a sample that is enriched for actives. Values without a mark were called inactive. Rule as the data show it: active = inhibition above about 50%; inactive = the rest.

The assay deals with DNA (cytosine-5)-methyltransferase 1 (Homo sapiens) (UniProt P26358). The assay is described as follows: inhibition of DNA methyltransferase DNMT1 – biochemical, molecular beacon, fluorescence, HinP1I cleavage, uHTS, primary screen (AID 588458). As to conditions: at 10 µM, hits give high values.
Chain of DNA (cytosine-5)-methyltransferase 1 (Homo sapiens) (P26358 504-1616 limits assumed): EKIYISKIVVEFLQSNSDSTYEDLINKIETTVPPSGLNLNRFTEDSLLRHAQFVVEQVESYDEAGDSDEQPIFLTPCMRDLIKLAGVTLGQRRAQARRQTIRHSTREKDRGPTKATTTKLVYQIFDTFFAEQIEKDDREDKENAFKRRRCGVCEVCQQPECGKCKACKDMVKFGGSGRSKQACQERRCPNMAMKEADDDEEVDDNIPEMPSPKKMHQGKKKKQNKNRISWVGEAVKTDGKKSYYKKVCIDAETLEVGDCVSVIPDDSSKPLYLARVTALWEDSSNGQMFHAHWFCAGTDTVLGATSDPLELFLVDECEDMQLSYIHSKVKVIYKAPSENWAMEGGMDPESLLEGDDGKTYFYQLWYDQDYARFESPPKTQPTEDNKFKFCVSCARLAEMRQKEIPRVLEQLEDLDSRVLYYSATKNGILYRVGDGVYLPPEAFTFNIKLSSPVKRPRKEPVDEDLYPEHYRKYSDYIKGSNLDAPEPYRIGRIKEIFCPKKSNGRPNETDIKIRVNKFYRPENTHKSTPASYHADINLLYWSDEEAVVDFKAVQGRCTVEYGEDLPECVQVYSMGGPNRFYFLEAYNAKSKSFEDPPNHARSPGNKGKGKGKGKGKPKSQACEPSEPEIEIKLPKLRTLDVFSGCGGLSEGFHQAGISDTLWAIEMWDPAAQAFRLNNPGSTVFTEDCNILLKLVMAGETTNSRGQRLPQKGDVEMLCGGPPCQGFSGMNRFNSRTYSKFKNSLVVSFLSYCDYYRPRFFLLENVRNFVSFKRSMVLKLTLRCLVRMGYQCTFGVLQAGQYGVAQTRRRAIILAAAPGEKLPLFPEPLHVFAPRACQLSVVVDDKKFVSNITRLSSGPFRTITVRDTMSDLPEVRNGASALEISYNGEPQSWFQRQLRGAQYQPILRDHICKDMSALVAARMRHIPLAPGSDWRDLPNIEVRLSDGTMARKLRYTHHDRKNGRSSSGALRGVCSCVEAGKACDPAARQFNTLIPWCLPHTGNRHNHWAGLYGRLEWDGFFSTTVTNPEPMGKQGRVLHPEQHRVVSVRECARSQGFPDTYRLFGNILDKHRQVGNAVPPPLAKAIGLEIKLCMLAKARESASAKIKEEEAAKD
`O=C1NC(=O)N(Cc2ccco2)C(=O)/C1=C\c1ccc(-c2ccc(F)cc2)o1`: the inhibition (reported as % activation of signal) is 79.9% (active).
In the case of `COC(=O)C(O)(c1ccc(NC(=O)c2ccco2)c(OC)c1)C(F)(F)F` (stereo not given) it was 2.7%.
The value for `O=C1C2(Cl)C3(Cl)C4(Cl)C(Cl)(Cl)C5(Cl)C3(Cl)C1(Cl)C5(Cl)C24Cl` (stereo not given) was -6.15%; that for `CC1=C(C(=O)Nc2ccccc2)SCCO1` was 87.4% (active).
For the molecule `CCOC(=O)c1c(-c2ccccc2)oc2ccc(OC(=O)N(C)C)cc12`, the inhibition (reported as % activation of signal) is -3%.
`CC(=NC1CCN(Cc2ccccc2)CC1)c1c(O)n(C)c(=O)n(C)c1=O`: the inhibition (reported as % activation of signal) is 2.93%.
In the case of `CCN1CCN(C(=O)Cc2coc3cc(C)cc(C)c23)CC1` it was 2.55%; in that of `CC12CCC3C(CCC4CC(=O)CCC43C)C1CC(=NO)C2=O` (stereo not given), 0.34%; in that of `O=C1NC(=O)N(Cc2ccco2)C(=O)/C1=C\c1cccn1CCOc1ccccc1`, 52.4% (active).
In the case of `Fc1ccc(C2N3CCCN23)cc1` (stereo not given) it was 0.57%; in that of `CC(C)n1c(=O)c(C=Nc2ccc(Br)cc2)c(O)n(Cc2ccco2)c1=O`, 3.48%; in that of `Cc1cc(C)cc(NC(=S)NC2CC3CCCC(C2)N3Cc2cccs2)c1` (stereo not given), -3.24%.
On to `CC1=C(C(=O)Nc2ccccc2)S(=O)(=O)CCO1`, for which the inhibition (reported as % activation of signal) is 2.83%.
Regarding `COC(=O)C1=C(c2ccc(OCc3ccccc3)cc2)C[C@@H]2CC[C@H]1N2C(=O)NCc1ccc(Cl)cc1`, the inhibition (reported as % activation of signal) was -11.6%.
`COc1cc(C(=O)N2Cc3ccc(Br)cc3-n3nncc3C2)cc(OC)c1OC`: the inhibition (reported as % activation of signal) was 3.06%.
As to `O=P(OC1=CCCCC1)(c1ccccc1)c1ccccc1`, the inhibition (reported as % activation of signal) was -0.46%.
The value for `Cc1c(C(=O)O)cccc1-n1c(C)cc(/C=C2\C(=O)NC(=O)N(c3ccc4c(c3)OCO4)C2=O)c1C` was 86.2% (active); that for `COc1ccc(N2C(=O)/C(=C/c3ccco3)C(=O)NC2=S)cc1` was 97.9% (active).
The value for `Cc1cc(C=C2C(=O)NC(=O)NC2=O)c(C)n1-c1ccncc1` was 5.18%.
Take `Cc1ccc(-c2nc3ccccc3c(=O)n2-c2ccc(Br)cn2)cc1`: the inhibition (reported as % activation of signal) is -0.14%.
For `N#CC1=C(N)Oc2c(c(=O)oc3ccccc23)C1c1ccccc1OC(=O)c1cccs1` (stereo not given), the inhibition (reported as % activation of signal) is 0.68%.
The value for `Cc1ccc(-n2c(C)cc(/C=C3\C(=O)NC(=O)N(C)C3=O)c2C)cc1C` was 29.9%.
For the molecule `COC(=O)C1=C(c2c(C)noc2C)C[C@@H]2CC[C@H]1N2C(=O)NCc1ccc2c(c1)OCO2`, the inhibition (reported as % activation of signal) was 2.7%.
The value for `CCOC(=O)C(O)(c1ccc(N=Cc2ccccc2O)c(C)c1)C(F)(F)F` (stereo not given) was 0.86%.
With `Oc1ccc2c3c1OC1[C@H](O)CC[C@@]4(O)[C@@H](C2)N(CC2CC2)CC[C@]314` (stereo not given in full), the inhibition (reported as % activation of signal) was 3.17% and 0.16%.
In the case of `COc1ccc(NC(=O)N2Cc3ccccc3-n3nncc3C2)cc1` it was 7.01%; in that of `Cc1cc(/C=C2/C(=O)NC(=O)N(Cc3ccco3)C2=O)c(C)n1-c1ccc(C(=O)O)cc1`, 51.8% (active); in that of `CC1CNCCN1c1ccc(Cl)cc1` (stereo not given), -33.5%.
The value for `Cc1ccnc(-n2c(C)cc(/C=C3\C(=O)NC(=S)N(C)C3=O)c2C)c1` was 5.36%; that for `Cc1cc(-c2ccc(N)c(C)c2)ccc1N` was -7.86%.
